# Rows were chosen to be rich in hits. Some 1.1% of all compounds tested hit in one or more screens of this group.
# HTR5A inv ctr – counter-screen for OPRM1-OPRD1 inverse agonists: human HTR5A inverse agonism; AID 504634; P47898; 340,000 compounds, 0.083% hits; HTR5A cell line, luminescence; inhibition, % at 9.3 µM; in the data active = inhibition mostly above about 23%, no sharp cut-off; inactive = mostly below about 18%;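 also: 0% = cells with DMSO and 100% = no-cell wells with DMSO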
# OPRM1-OPRD1 inv – mu-delta opioid heterodimer inverse agonism; P35372+P41143; 340,000 compounds, 0.21% hits; inhibition, % at 9.3 µM; AID 504357; cell-based MOR-DOR heterodimer luminescence; in the data active = inhibition above about 22%, passing the limit was not always enough;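 also: 0% = cells with DMSO and 100% = wells without cells with DMSO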
# Target sequence (P35372 whole entry, looked up): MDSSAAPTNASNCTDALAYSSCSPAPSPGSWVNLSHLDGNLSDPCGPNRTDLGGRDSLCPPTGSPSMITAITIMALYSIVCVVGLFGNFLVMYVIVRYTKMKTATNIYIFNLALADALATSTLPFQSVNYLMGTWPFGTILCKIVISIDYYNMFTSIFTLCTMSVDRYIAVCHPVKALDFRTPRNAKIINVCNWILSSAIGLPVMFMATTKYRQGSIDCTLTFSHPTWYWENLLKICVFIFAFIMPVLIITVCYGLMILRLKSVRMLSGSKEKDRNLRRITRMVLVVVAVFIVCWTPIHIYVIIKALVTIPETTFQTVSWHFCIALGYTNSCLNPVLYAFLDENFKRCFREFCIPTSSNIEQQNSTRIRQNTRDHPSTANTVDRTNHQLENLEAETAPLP
# Target sequence (P41143 whole entry, looked up): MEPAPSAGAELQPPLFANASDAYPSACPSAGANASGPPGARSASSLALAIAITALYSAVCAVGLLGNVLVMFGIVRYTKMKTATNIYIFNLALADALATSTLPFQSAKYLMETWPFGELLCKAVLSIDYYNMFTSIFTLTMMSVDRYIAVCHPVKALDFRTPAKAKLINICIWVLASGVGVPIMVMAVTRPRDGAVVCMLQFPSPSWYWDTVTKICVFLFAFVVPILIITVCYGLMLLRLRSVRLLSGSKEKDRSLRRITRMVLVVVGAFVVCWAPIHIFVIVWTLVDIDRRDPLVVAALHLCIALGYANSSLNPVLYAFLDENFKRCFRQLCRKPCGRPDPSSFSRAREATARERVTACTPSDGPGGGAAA
# MOR-DOR ag-1 – OPRM1-OPRD1 heterodimerization agonism. P35372+P41143. 340,000 compounds, 0.3% hits. activation, % at 9.3 µM. cells, luminescence. AID 504326;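 also: 0% = vehicle-treated cells and 100% = reference agonist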
# HTR5A ag ctr – HTR5A agonism, opioid heterodimer counter-screen; activation, % at 9.3 µM; HTR5A agonist assay, luminescence, cell-based; 340,000 compounds, 0.61% hits; in the data active = activation mostly above about 9.5%, no sharp cut-off; inactive = mostly below about 7.6%;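 also: 0% = cells with vehicle only and 100% = reference agonist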
# MOR-DOR ag-2 – promotes OPRM1-OPRD1 heterodimerization in HTR5A counter-screen; shares compounds with HTR5A ag ctr; U2OS counter-screen cells, complementation luminescence, 3 h; activation, % at 9.3 µM; 800 compounds, 13% hits; AID 504913
# HTR5A ag confirm – HTR5A (human) agonism, confirmation; shares compounds with HTR5A ag ctr; activation, % at 9.3 µM; 800 compounds, 17% hits; HTR5A agonist cell assay, luminescence; AID 504915; in the data active = activation above about 17%;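 also: 0% = cells with vehicle only and 100% = full reference agonist response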
# Numbers without * were called inactive; . = no result given. Rule as the data show it, unless noted: active = activation above about 18%; inactive = the rest.
SMILES,HTR5A inv ctr,OPRM1-OPRD1 inv,MOR-DOR ag-1,HTR5A ag ctr,MOR-DOR ag-2,HTR5A ag confirm
c1ccc2c(-c3csc(-c4ccncc4)n3)c[nH]c2c1,-59,3,0,21*,2,-2
O=C(CSc1nc2ccccc2c(=O)[nH]1)c1ccc(O)cc1O,-5,-21,4,16*,1,2
Cc1ccc(Oc2nnc(-c3ccccc3)cc2C#N)cc1,-26,-25,6,18*,6,4
COc1ccc(OC)c(NC(=S)N(CCc2c(C)[nH]c3ccc(C)cc23)Cc2cccs2)c1,-68,-20,4,24*,-1,-2
O=S(=O)(N/N=C\C=C\c1ccccc1)c1ccc(Br)cc1,-40,-26,6,19*,-1,3
O=C(CCC(=O)N(c1ccccc1)C(C(=O)NC1CCCC1)c1ccncc1)Nc1cccnc1 (configuration not stated),-20,20,-3,3,.,.
CC1=NNC(=O)/C1=C\c1cn(-c2ccccc2)nc1-c1ccc(Cl)cc1,-75,-27,5,23*,-2,-5
CCOC(=O)c1c(C)oc2c1c(C=NCCO)c(O)c1ccccc12,-46,-48,9,17*,4,4
N/C(Cc1ccc([N+](=O)[O-])cc1)=N\OC(=O)c1ccc([N+](=O)[O-])cc1,-50,-9,2,21*,3,1
c1ccc2c(c1)CC(CN1CCNCC1)O2 (configuration not stated),5,15,-3,-1,.,.
CCn1c(N2CCN(C(=S)NCCc3ccccc3)CC2)nc2ccccc21,-38,3,-1,31*,2,30*
NC(=O)C1=C(N=C2CCCCC2)CCCC1,-69,15,-3,18*,0,6
COc1ccc2[nH]c3c(c2c1)CCNC3(C)CCc1ccc(Cl)nc1 (configuration not stated),-81,5,-1,21*,2,34*
Cc1ccc(Cn2c(N)c(S(=O)(=O)c3cccs3)c3nc4ccccc4nc32)cc1,-7,-12,2,3,.,.
CS(=O)(=O)NC1c2cccc3cccc(c23)C1Sc1nncn1/N=C/c1ccco1 (configuration not stated),4,16,-3,3,.,.
CCN1CCN(C2=C(NS(=O)(=O)c3ccc(NC(C)=O)cc3)C(=O)c3ccccc3C2=O)CC1,1,3,0,0,.,.
O=c1[nH]c(C2CCN(S(=O)(=O)Cc3ccccc3)CC2)nc2c1nnn2Cc1cccc(Cl)c1,-43,-13,2,14*,1,1
Cc1[nH]n(-c2ccc([N+](=O)[O-])cc2)c(=O)c1C=NCCc1c[nH]c2ccccc12,-100,-5,1,34*,3,10
Cc1nn(-c2ccccc2)c2c1C(c1ccncc1)C(C#N)=C(N)O2 (configuration not stated),3,10,-2,-1,.,.
CCOc1ccc(NC(=S)N2CCCN(Cc3cccc(Cl)c3)C2)cc1,-10,-6,1,3,.,.
Cc1c(C(=O)c2no[n+]([O-])c2C(=O)c2cnn(C)c2C)cnn1C,-22,-6,1,26*,11,15
CSc1ccc(Cn2nnc(C(=O)NCCc3ccc(Cl)cc3)c2N)cc1,-11,-54,10,4,.,.
O=C1c2cccnc2C(=O)N1CO,5,12,-3,4,.,.
Cc1cc(N2C(=O)C(O)=C(C(=O)c3cc4ccccc4o3)C2c2ccc(Cl)cc2)no1 (configuration not stated),-18,-1,0,5,.,.
CCOC(=O)/C(C#N)=C1\CC2CCC1(C)C2(C)C (configuration not stated),-11,-3,1,4,.,.
SMILES,HTR5A inv ctr,OPRM1-OPRD1 inv,MOR-DOR ag-1,HTR5A ag ctr,MOR-DOR ag-2,HTR5A ag confirm
Cc1cc(C)c(C#N)c(SCC(=O)c2ccccc2)n1,-3,12,-2,5,.,.
Nc1nnc(CC(=O)N/N=C/c2ccccc2OCc2ccccc2F)s1,2,9,-2,-3,.,.
CCOC(=O)CNC(=O)C1c2ccccc2C(=O)N(c2ccc(OC)cc2)C1c1ccc(OC)cc1 (configuration not stated),-5,15,-2,-2,.,.
C/C(=N\NC(=O)CSc1nc2ccccc2[nH]1)c1ccncc1,-1,7,-1,0,.,.
Cc1cccc(OCC(=O)Nc2ccccc2C(=O)N2CCOCC2)c1,0,-5,1,0,.,.
CN(CC(=O)NC1CCN(Cc2ccccc2)CC1)S(=O)(=O)c1ccc(Br)s1,-25,-16,3,15*,1,1
COc1cccc(C(=O)NC(=S)Nc2ccc(Cl)cc2C(=O)O)c1,-18,6,-1,6,.,.
CC(=O)c1ccc(N(CC(=O)NCC2CCCO2)C(=O)CCC(=O)Nc2cc(C)on2)cc1 (configuration not stated),-26,-11,2,14*,3,0
